What all share (assay): NCI-60 one-dose screen, 48 h (100 = growth as untreated, 0 = no growth, -100 = all killed)
Holding throughout (settings): 10 µM unless noted

Test [1] deals with NCI-H23 lung.
In test [2] the test system is NCI-H322M lung.
The test system of test [3] is HOP-62 NSCLC.
In test [4] the test system is NCI-H460 lung.
The test system of test [5] is HOP-92 NSCLC.
Test [6] relates to NCI-H522 lung.
In test [7] the test system is A549/ATCC NSCLC.
In test [8] the test system is 786-0 renal.
Test [9] deals with COLO 205 colon.
For test [10], the system named is DU-145 prostate.
Test [11] relates to K-562 leukemia.
Test [12] deals with MALME-3M melanoma.
Test [13] has as its system MDA-MB-231 breast.
Test [14] relates to RXF 393 renal.
For test [15], the system named is SF-268 CNS.
Test [16] concerns SF-295 CNS.
In test [17] the test system is SF-539 CNS.
In test [18] the test system is UACC-257 melanoma.
In test [19] the test system is M14 melanoma.
The subject of test [20] is HCT-15 colon.

Each structure is given as a SMILES string. This is part of a sample that, as a whole, favours compounds with a hit. Of some 83,000 tested, about 20% had one in any assay.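 Growth was measured after 48 h exposure to one concentration of compound in 96-well plates. Values under 10 count as active.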 A number with no mark means an inactive call. Calls of active or inactive are those of the source.

For `CCN1C(=O)N(CC)C2Nn3c(s/c(=C4\C(=O)N(C(C)C)c5ccccc54)c3=O)=NC21` (stereo not given), the growth in test [1] was 36.6%; in test [2] it was 61.3%; in [3], 51.8%; in test [4] it was 21.3%; in [5], 13.9%; in test [6], 27.2%. Further, the growth in test [7] is 30.4%; in [8] it was 49.1%; in test [9], 7.65% (active); in test [10] it was 38%; in [11], 13.8%; in [12], 71.4%. Also, the growth in test [13] is 24%; in test [14], 44.5%; in [15], 51.8%; in test [16], 19%; in [17], 11.5%; in test [18], 28.9%. The growth in test [19] was 21.9%; in test [20] it was 22.3%.

Regarding `CCOC(=O)c1ccc(N=Cc2sc(=O)[nH]c2O)cc1`, the growth in [1] is 98%; in test [2], 101%; in [3] it was 95.4%; in test [4] it was 101%; in test [5], 90.1%; in [6], 93.7%. In addition, the growth in test [7] is 96.6%; in test [8], 98.4%; in [9], 104%; in [10] it was 103%; in test [11], 103%; in test [12], 91.2%. Further, the growth in test [13] was 95.5%; in test [14], 102%; in test [15], 88.3%; in [16], 94.1%; in [17], 94%; in [18], 96.9%. Besides, the growth in test [19] is 97.9%; in test [20], 99.1%.

On to `Cc1nc(Nc2ccccn2)sc1C(=O)/C=C/c1ccc(Cl)cc1`, for which the growth was 22.7% in test [1]; 32.1% in test [2]; 16.4% in [3]; 3.86% (active) in test [4]; 31.8% in [5]; -39.3% (active) in test [6]. Moreover, the growth is 17.2% in test [7]; 19.7% in test [8]; -21.5% (active) in test [9]; 6.68% (active) in [10]; 8.43% (active) in test [11]; 50.3% in test [12]. Further, the growth was 20.4% in test [13]; 20.2% in [14]; 19.9% in [15]; 4.33% (active) in test [16]; -8.91% (active) in test [17]; 41.8% in [18]. Further, the growth in [19] is 11.6%; in [20] it was 11.7%.

Take `Cc1ccc(CN2CCC(C(=O)Nc3ccc(-c4cc5ccccc5[nH]4)cc3)CC2)o1`: the growth in [1] is 69.6%; in test [2] it was 95.1%; in test [3], 97.9%; in test [4] it was 27.9%; in [5] it was 36.8%; in test [6], 72%. In addition, the growth is 33.7% in test [7]; 38.4% in test [8]; 83.4% in test [9]; 60.2% in test [10]; 3.08% (active) in test [11]; 77.9% in [12]. Further, the growth in test [13] is 60.7%; in test [14] it was 54.6%; in [15] it was 66.6%; in test [16], 17.2%; in test [17] it was 84.3%; in test [18], 85.4%. The growth was 41.9% in [19] and 44.2% in test [20].

As for `COC(=O)/C(CCC=C(C)C)=C1\[C@@H](OC(C)=O)C[C@@]2(C)[C@H]1C[C@@H](O)[C@H]1[C@@]3(C)CC[C@H](NCc4ccccc4)[C@@H](C)[C@@H]3CC[C@@]12C`, the growth was 81.4% in test [1]; 91.5% in test [2]; 84% in test [3]; 45.1% in [4]; 48.8% in test [5]; 80% in test [6]. Further, the growth in [7] is 59%; in test [8] it was 55.4%; in [9] it was 50%; in test [10] it was 74.8%; in test [11] it was 11%; in test [12], 68%. The growth in [13] was 63.6%; in test [14] it was 49.6%; in test [15], 64.1%; in test [16], 85.7%; in test [17], 70%; in test [18] it was 75.4%. The growth in [19] is 49.8%; in [20], 31%.

`O=C(Nc1ccc(Cl)cc1)N1CCN(c2ccc3nncn3n2)CC1`: the growth in test [1] was 77.2%; in test [2] it was 29.8%; in test [3], -11.4% (active); in test [4], -27.3% (active); in test [5], -21.8% (active); in test [6] it was -45.1% (active). Further, the growth is -12% (active) in [7]; -85.9% (active) in test [8]; -81.2% (active) in [9]; 36% in test [10]; -61.1% (active) in test [11]; -86.8% (active) in [12]. Also, the growth is -55.5% (active) in test [13]; -81.2% (active) in test [14]; -48.1% (active) in [15]; -87.2% (active) in test [16]; -86.7% (active) in test [17]; -68.9% (active) in [18]. Moreover, the figures for the growth in test [19] and in test [20] were -87.1% (active) and 0.448% (active), respectively.

In the case of `CCOC(=O)C1=CN(C)C=C(C(=O)OCC)C1c1cc(Br)c(OCC)c(OC)c1`, the growth in test [1] was 65.9%; in test [2], 98.6%; in [3], 55.6%; in test [4], 34.5%; in test [5], 2.87% (active); in test [6] it was 52.2%. For the same molecule, the growth in test [7] was 66.1%; in test [8], 59.9%; in test [9], -59.7% (active); in test [10], 84%; in test [11], -20.4% (active); in [12], -1.58% (active). Besides, the growth was 36.8% in test [13]; 49.9% in [14]; 73.3% in [15]; -47.3% (active) in [16]; 58.9% in [17]; -50% (active) in test [18]. Further, the results for the growth in test [19] and in test [20] were -37.3% (active) and 14.7%, respectively.

For the molecule `CCCCCCn1c(=N)n(CC(O)COc2cccc(C)c2)c2ccccc21` (stereo not given), the growth in test [1] is 11%; in test [2] it was -42.8% (active); in [3], -74.6% (active); in test [4], -68.1% (active); in test [5], -6.11% (active); in [6], -74.5% (active). Also, the growth in [7] was -32.3% (active); in [8], -86.5% (active); in test [9] it was -94.4% (active); in test [10], -22.4% (active); in [11], -2.58% (active); in test [12] it was -90.9% (active). In addition, the growth in test [13] is -70.7% (active); in test [14] it was -95.1% (active); in test [15], -14.2% (active); in test [16] it was -85.7% (active); in [17] it was -86.4% (active); in [18], -87.8% (active). Also, the growth was -75.2% (active) in [19] and -18.8% (active) in test [20].

These data come from PubChem BioAssay (NCI).
